# Experiments:
# Assay in all cases: DAPPL (digital affinity profiling via proximity ligation, sequencing); 10 mM Tris-HCl pH 7.5, 50 mM NaCl, 1 mM DTT, 4% glycerol, room temperature, 30 min; GST-TFs on glutathione beads, 16-mer random dsDNA library, 0.1% formaldehyde crosslink after washing; high values mean tight binding
# FEV = biological target: T1, FEV (Homo sapiens, UniProt Q99581 1-238); details: protein: recombinant; tags: N-terminal GST; dsDNA, one strand shown
# T1 sequence: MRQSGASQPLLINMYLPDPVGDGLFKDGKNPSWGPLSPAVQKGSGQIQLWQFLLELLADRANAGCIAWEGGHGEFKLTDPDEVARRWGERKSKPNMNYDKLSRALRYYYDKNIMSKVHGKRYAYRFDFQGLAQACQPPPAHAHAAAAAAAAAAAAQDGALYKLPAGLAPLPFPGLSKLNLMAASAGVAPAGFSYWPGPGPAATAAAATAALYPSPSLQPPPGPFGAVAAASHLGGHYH
# Outline: (§1)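 In yeast, human transcription factors were expressed with a GST fusion, then pulled down on glutathione beads and given DNA barcodes. Pooled with a tag-only sample, they were exposed to 200 nmole of a 16-mer random double-stranded DNA library (Tris/NaCl/DTT/glycerol buffer, room temperature, 30 min), washed, crosslinked with 0.1% formaldehyde, proximity-ligated using BsaI/T4 ligase for 1 h at 37 °C, PCR-amplified and read on an Illumina NextSeq500. Each hexamer's frequency of reads for a factor, divided by the matching frequency for the tag-only sample, gives the binding signal.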
# ETV5 = ETV5 (Homo sapiens, UniProt P41161 1-510); details: protein: recombinant; tags: N-terminal GST; dsDNA, one strand shown
# Chain of ETV5 (P41161 whole entry): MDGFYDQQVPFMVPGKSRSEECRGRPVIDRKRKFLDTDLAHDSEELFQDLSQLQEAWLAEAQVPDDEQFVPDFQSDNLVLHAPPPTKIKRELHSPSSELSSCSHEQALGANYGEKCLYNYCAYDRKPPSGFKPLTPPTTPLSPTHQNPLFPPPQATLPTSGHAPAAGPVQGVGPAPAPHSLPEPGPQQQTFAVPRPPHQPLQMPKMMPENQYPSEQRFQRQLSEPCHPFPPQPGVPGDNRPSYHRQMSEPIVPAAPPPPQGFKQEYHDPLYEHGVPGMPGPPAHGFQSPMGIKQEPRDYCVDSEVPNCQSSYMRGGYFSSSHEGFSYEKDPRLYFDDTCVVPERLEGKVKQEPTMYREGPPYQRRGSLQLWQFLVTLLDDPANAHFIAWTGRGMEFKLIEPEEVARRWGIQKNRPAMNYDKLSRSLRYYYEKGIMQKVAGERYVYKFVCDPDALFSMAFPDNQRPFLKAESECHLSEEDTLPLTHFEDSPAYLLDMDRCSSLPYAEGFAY
# Outline: as §1
# HSF1 = HSF1 (Homo sapiens, UniProt Q00613 1-529); details: protein: recombinant; tags: N-terminal GST; chain copies: 3; dsDNA, one strand shown
# Chain of HSF1 (Q00613 whole entry): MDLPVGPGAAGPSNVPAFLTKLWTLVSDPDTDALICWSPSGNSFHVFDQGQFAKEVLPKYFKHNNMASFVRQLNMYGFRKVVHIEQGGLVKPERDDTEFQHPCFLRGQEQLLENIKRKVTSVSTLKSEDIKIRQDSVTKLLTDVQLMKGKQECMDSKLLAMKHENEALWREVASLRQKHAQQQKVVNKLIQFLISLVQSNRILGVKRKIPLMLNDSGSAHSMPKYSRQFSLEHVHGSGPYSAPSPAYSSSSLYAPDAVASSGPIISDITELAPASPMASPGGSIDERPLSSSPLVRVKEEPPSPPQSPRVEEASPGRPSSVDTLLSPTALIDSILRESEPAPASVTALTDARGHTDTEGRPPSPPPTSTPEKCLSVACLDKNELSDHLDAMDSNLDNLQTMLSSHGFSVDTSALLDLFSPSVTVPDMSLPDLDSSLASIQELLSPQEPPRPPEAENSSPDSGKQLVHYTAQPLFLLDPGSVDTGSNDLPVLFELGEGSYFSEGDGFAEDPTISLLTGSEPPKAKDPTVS
# Outline: as §1
# SPIC = biological target: T2, SPIC (Homo sapiens, UniProt Q8N5J4 1-248); details: protein: recombinant; tags: N-terminal GST; dsDNA, one strand shown
# T2 sequence: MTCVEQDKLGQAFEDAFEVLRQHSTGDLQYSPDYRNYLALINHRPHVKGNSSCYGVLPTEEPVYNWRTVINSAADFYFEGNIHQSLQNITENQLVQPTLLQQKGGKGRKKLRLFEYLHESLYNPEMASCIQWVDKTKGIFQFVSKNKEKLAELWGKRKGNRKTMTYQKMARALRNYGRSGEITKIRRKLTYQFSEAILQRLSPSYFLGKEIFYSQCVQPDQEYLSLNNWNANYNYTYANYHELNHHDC
# Outline: as §1
# ELF4 = ELF4 (Homo sapiens, UniProt Q99607 1-663); details: protein: recombinant; tags: N-terminal GST; dsDNA, one strand shown
# Chain of ELF4 (Q99607 whole entry): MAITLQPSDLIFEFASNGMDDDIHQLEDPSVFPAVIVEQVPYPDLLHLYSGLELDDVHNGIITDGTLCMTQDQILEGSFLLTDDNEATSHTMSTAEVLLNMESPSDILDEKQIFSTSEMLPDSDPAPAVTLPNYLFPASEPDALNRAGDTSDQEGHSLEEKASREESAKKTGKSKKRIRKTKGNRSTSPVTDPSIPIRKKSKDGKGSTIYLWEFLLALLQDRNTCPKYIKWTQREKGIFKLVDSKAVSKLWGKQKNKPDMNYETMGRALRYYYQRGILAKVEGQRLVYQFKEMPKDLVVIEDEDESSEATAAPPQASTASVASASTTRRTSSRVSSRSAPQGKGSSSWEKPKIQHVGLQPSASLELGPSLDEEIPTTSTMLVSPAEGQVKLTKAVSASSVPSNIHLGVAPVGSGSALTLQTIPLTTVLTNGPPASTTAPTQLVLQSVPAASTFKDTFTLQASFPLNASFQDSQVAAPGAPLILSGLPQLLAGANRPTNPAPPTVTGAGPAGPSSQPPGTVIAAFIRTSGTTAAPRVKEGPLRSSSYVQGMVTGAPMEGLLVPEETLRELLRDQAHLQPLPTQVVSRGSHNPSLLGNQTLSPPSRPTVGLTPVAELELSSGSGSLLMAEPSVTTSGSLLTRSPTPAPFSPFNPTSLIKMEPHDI
# Outline: as §1
# ELK4 = biological target: T3, ELK4 (Homo sapiens, UniProt P28324-2 1-405); details: protein: recombinant; tags: N-terminal GST; dsDNA, one strand shown
# T3 sequence: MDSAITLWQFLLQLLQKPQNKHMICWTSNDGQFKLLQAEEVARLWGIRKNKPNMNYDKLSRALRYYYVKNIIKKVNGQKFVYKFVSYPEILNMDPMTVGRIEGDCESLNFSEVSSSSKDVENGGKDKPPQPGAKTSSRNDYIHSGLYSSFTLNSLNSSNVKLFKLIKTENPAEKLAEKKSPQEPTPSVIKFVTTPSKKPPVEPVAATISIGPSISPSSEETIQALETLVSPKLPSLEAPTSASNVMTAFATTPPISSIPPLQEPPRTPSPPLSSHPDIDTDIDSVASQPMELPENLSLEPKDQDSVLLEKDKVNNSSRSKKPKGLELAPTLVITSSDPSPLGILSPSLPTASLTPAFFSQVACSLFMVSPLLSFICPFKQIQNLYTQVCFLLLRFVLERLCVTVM
# Outline: as §1
# ETV2 = biological target: T4, ETV2 (Homo sapiens, UniProt O00321 1-342); details: protein: recombinant; tags: N-terminal GST; dsDNA, one strand shown
# T4 sequence: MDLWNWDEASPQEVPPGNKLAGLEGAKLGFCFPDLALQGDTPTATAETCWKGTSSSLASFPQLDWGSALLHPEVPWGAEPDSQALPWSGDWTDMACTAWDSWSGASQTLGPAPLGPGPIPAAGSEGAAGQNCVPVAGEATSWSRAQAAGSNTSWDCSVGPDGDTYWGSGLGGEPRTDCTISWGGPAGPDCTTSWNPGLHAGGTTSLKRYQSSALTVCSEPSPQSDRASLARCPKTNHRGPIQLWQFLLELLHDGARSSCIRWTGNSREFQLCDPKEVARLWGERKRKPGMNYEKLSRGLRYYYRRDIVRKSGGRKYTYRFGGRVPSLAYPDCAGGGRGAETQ
# Outline: as §1
# ELF3 = biological target: T5, ELF3 (Homo sapiens, UniProt P78545 1-371); details: protein: recombinant; tags: N-terminal GST; dsDNA, one strand shown
# T5 sequence: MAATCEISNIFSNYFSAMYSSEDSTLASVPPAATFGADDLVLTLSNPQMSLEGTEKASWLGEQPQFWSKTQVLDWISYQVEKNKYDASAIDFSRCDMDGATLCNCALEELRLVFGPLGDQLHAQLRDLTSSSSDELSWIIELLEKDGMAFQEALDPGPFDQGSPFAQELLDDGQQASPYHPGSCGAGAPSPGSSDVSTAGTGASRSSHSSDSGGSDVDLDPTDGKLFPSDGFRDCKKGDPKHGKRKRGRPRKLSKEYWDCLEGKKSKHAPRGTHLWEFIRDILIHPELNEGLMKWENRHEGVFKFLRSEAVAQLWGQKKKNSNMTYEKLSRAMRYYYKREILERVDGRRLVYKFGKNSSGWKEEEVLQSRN
# Outline: as §1
# CRX = CRX (Homo sapiens, UniProt O43186 1-299); details: protein: recombinant; tags: N-terminal GST; dsDNA, one strand shown
# Chain of CRX (O43186 whole entry): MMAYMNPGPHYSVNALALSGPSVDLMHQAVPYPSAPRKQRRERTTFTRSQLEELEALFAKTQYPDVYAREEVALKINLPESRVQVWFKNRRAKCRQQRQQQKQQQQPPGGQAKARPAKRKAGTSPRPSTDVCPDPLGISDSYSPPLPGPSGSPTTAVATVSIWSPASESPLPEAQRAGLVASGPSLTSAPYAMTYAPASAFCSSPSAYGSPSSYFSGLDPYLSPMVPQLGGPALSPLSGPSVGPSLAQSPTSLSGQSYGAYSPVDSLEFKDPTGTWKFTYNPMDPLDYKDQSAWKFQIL
# Outline: as §1
# ETV1 = ETV1 (Homo sapiens, UniProt P50549 1-477); details: protein: recombinant; tags: N-terminal GST; dsDNA, one strand shown
# Chain of ETV1 (P50549 whole entry): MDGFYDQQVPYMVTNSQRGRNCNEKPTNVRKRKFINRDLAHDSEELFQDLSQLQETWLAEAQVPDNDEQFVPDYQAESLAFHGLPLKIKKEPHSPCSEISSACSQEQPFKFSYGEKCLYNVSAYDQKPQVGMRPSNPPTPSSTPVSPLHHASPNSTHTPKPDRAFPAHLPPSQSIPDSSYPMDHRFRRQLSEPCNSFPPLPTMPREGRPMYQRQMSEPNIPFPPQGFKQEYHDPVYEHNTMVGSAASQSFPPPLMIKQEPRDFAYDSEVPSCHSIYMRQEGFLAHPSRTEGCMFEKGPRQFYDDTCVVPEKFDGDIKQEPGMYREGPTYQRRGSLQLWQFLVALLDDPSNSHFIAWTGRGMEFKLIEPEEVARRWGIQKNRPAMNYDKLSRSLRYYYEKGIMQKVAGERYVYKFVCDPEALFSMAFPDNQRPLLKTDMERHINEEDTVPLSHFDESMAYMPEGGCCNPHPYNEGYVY
# Outline: as §1
# ERF = biological target: T6, ERF (Homo sapiens, UniProt P50548 1-548); details: protein: recombinant; tags: N-terminal GST; dsDNA, one strand shown
# T6 sequence: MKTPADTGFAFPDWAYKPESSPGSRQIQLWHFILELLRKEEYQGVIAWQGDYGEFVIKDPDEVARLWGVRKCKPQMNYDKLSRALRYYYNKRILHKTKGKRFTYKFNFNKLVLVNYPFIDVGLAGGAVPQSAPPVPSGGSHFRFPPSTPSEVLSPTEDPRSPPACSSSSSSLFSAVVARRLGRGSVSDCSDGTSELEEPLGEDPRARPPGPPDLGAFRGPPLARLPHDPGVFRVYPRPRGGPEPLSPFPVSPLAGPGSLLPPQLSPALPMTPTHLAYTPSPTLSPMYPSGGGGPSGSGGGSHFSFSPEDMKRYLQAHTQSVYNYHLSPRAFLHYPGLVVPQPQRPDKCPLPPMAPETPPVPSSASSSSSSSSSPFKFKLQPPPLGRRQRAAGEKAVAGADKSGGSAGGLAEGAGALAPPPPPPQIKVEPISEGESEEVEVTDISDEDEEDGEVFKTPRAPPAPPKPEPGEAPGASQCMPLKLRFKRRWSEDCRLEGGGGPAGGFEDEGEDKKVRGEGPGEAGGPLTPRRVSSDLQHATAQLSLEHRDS
# Outline: as §1
# ETV3L = biological target: T7, ETV3L (Homo sapiens, UniProt Q6ZN32 1-361); details: protein: recombinant; tags: N-terminal GST; dsDNA, one strand shown
# T7 sequence: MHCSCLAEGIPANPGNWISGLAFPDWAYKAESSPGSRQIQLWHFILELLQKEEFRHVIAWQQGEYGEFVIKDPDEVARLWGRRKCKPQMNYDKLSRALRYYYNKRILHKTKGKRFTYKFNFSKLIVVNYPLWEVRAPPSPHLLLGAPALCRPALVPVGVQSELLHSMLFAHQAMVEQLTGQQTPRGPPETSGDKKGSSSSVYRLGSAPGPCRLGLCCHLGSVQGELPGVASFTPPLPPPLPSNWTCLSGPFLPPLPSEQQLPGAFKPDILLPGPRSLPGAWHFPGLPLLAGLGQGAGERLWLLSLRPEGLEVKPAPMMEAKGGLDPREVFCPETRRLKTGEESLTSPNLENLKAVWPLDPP
# Outline: as §1
# ETS2 = biological target: T8, ETS2 (Homo sapiens, UniProt P15036 1-469); details: protein: recombinant; tags: N-terminal GST; dsDNA, one strand shown
# T8 sequence: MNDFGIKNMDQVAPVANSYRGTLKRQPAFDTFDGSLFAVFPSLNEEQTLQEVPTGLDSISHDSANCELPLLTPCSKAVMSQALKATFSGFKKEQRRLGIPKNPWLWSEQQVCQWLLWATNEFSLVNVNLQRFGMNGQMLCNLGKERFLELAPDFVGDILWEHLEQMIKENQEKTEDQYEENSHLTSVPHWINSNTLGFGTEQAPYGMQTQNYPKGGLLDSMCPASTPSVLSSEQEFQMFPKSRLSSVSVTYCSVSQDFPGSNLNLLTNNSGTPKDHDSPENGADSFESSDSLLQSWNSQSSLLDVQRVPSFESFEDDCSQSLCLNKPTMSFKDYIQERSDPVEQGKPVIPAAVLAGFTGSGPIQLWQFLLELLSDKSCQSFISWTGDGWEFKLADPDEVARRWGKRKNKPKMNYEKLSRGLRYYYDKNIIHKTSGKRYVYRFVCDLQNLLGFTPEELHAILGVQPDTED
# Outline: as §1
# SPDEF = biological target: T9, SPDEF (Homo sapiens, UniProt O95238 1-335); details: protein: recombinant; tags: N-terminal GST; dsDNA, one strand shown
# T9 sequence: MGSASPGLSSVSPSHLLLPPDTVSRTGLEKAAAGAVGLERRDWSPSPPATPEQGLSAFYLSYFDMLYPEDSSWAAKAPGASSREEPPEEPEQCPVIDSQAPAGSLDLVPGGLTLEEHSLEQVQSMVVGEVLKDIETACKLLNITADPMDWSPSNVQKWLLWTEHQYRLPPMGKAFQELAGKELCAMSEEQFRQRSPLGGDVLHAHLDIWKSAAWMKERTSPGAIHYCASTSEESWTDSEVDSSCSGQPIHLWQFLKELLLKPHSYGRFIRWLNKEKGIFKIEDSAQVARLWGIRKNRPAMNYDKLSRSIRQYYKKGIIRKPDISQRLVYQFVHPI
# Outline: as §1
# ETV7 = biological target: T10, ETV7 (Homo sapiens, UniProt Q9Y603 1-341); details: protein: recombinant; tags: N-terminal GST; dsDNA, one strand shown
# T10 sequence: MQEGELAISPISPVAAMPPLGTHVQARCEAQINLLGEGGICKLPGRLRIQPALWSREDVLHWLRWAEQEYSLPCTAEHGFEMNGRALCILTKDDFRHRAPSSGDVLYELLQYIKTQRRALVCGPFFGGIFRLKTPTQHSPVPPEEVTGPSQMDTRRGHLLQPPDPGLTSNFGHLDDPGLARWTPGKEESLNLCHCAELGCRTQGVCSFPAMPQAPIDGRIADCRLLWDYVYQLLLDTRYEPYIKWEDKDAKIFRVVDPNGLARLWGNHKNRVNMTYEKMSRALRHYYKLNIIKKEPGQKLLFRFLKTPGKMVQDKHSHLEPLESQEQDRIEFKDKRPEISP
# Outline: as §1
# ELF5 = biological target: T11, ELF5 (Homo sapiens, UniProt Q9UKW6-2 1-255); details: protein: recombinant; tags: N-terminal GST; dsDNA, one strand shown
# T11 sequence: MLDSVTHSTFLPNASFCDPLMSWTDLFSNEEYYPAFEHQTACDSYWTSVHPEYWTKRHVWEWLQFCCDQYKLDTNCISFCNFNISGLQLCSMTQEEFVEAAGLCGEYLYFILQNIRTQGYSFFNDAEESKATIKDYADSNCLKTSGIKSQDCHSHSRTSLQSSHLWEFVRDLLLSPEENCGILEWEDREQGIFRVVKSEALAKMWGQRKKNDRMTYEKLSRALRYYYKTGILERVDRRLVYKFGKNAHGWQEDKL
# Outline: as §1
# ETV3 = biological target: T12, ETV3 (Homo sapiens, UniProt P41162-2 1-143); details: protein: recombinant; tags: N-terminal GST; dsDNA, one strand shown
# T12 sequence: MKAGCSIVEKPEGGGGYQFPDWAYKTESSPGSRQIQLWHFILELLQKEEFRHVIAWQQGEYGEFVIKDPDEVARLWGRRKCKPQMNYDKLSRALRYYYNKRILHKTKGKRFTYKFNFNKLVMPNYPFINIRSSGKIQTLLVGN
# Outline: as §1
# ETV6 = ETV6 (Homo sapiens, UniProt P41212 1-452); details: protein: recombinant; tags: N-terminal GST; dsDNA, one strand shown
# Chain of ETV6 (P41212 whole entry): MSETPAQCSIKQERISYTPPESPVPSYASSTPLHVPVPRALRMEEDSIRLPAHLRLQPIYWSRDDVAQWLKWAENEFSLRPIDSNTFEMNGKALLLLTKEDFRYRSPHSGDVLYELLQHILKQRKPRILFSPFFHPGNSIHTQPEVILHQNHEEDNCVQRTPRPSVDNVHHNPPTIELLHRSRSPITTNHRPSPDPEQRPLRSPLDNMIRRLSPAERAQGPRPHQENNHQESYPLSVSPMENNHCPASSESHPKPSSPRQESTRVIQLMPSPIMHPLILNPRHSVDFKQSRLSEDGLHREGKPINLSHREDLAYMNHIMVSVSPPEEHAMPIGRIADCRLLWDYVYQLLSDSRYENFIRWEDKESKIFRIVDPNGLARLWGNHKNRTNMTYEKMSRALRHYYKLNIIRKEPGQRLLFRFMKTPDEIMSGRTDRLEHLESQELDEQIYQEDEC
# Outline: as §1
sequence,measurement,setting,value
CTCTAA,binding signal,FEV,"1.29 fold enrichment (6-mer frequency, TF over GST control)"
same,binding signal,ETV5,"1.37 fold enrichment (6-mer frequency, TF over GST control)"
same,binding signal,HSF1,"1.49 fold enrichment (6-mer frequency, TF over GST control)"
same,binding signal,SPIC,"1.6 fold enrichment (6-mer frequency, TF over GST control)"
same,binding signal,ELF4,"1.31 fold enrichment (6-mer frequency, TF over GST control)"
same,binding signal,ELK4,"1.22 fold enrichment (6-mer frequency, TF over GST control)"
same,binding signal,ETV2,"1.37 fold enrichment (6-mer frequency, TF over GST control)"
same,binding signal,ELF3,"1.5 fold enrichment (6-mer frequency, TF over GST control)"
same,binding signal,CRX,"2 fold enrichment (6-mer frequency, TF over GST control)"
same,binding signal,ETV1,"1.32 fold enrichment (6-mer frequency, TF over GST control)"
same,binding signal,ERF,"1.44 fold enrichment (6-mer frequency, TF over GST control)"
same,binding signal,ETV3L,"1.37 fold enrichment (6-mer frequency, TF over GST control)"
same,binding signal,ETS2,"1.32 fold enrichment (6-mer frequency, TF over GST control)"
same,binding signal,SPDEF,"1.19 fold enrichment (6-mer frequency, TF over GST control)"
same,binding signal,ETV7,"1.27 fold enrichment (6-mer frequency, TF over GST control)"
same,binding signal,ELF5,"1.34 fold enrichment (6-mer frequency, TF over GST control)"
same,binding signal,ETV3,"1.24 fold enrichment (6-mer frequency, TF over GST control)"
same,binding signal,ETV6,"1.26 fold enrichment (6-mer frequency, TF over GST control)"

# Source: paper PMC7862700, “An all-to-all approach to the identification of sequence-specific readers for epigenetic DNA modifications on cytosine”
